Assay [1] is described as follows: HepG2 liver cancer cell viability effects, profiling panel, resazurin fluorescence, 24 h, PK04 Diversity Set (AID 1172). The following applies: higher = more signal.
Assay [2] can be described thus: basal S. cerevisiae growth modulation, no modifier, primary screen, OD600, strain BY4716, 24 h, basal condition (AID 1173). The following applies: OD600, 24 h, higher = more signal, called active from +8 up or from −8 down.
The nature of assay [3]: MM1S myeloma cell viability, profiling panel, resazurin fluorescence, basal, 24 h, PK04 Diversity Set (AID 1174).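 Further: MM1S multiple myeloma cell line.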 To be noted: higher = more signal, called active from +8 up or from −8 down.
Assay [4] addresses Dihydroorotate dehydrogenase (quinone), mitochondrial (Plasmodium falciparum (isolate 3D7)) (UniProt Q08210). Kind of assay: PfDHODH enzyme inhibitors, primary screen, biochemical, C-terminal His tag, absorbance 600 nm (AID 1175).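 Further: recombinant parasite enzyme with a five histidine tag at its C terminus.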 To be noted: DCIP absorbance 600 nm, higher = more signal, called active from +8 up or from −8 down.
The nature of assay [5]: P. aeruginosa biofilm formation inhibitors, primary screen, strain PAO1, LB-PBS medium, absorbance 600 nm (AID 1176). To be noted: P. aeruginosa PAO1 growth/biofilm, A600, 12 h; higher = more signal.
The nature of assay [6]: S. cerevisiae RM11-1a growth modifiers, primary screen, strain RM11-1a, OD600, basal, 24 h (AID 1177).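 Further: cultures grown under basal conditions with no added stressor.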 To be noted: OD600, 24 h, higher = more signal, called active from +8 up or from −8 down.
Assay [7] can be described thus: E. coli acrAB mutant growth effects, primary screen, E. coli filamentation inducers, strain DRC39, OD650, 24 h (AID 1178).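 Further: growth measured as culture turbidity by optical density at 650 nm.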 The following applies: higher = more signal, called active from +8 up or from −8 down.
Assay [8] is described as follows: E. coli acrAB mutant growth effects, primary screen, E. coli filamentation inducers, strain DRC39, OD650, 48 h (AID 1179).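 Further: screen aims at cell division blockers that make cells filament.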 The following applies: E. coli DRC39 delta-acrAB growth, higher = more signal, called active from +8 up or from −8 down.
The nature of assay [9]: RPMI8226 myeloma cell viability, profiling panel, resazurin fluorescence, basal, 24 h, PK04 Diversity Set (AID 1180).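 Further: RPMI8826 multiple myeloma cell line at 5000 cells per well.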 The following applies: higher = more signal.
In assay [10] the target is E3 ubiquitin-protein ligase XIAP (Homo sapiens) (UniProt P98170). Put plainly: XIAP binders, primary screen, biophysical, small-molecule microarray, fluorescence 635 nm (AID 1181).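 Further: score merges 667 nm emission and signal to noise over triplicate slides.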 To be noted: small-molecule microarray binding, higher = more signal.
Sequence of E3 ubiquitin-protein ligase XIAP (Homo sapiens) (P98170 whole entry, looked up): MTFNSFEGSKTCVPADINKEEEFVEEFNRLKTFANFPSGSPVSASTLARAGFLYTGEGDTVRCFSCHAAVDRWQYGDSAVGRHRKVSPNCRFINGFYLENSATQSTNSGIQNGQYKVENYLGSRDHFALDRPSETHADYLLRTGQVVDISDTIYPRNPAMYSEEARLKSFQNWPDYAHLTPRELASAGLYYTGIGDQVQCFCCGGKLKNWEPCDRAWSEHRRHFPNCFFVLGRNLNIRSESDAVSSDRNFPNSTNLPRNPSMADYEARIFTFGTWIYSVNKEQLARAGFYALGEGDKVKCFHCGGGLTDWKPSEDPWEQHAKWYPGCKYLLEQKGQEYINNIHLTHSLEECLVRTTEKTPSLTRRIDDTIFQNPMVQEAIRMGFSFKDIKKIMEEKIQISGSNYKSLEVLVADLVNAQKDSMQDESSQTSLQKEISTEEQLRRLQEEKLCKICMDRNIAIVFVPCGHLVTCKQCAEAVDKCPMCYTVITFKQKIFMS
The test system of assay [11] is XIP peptide (Xip251-270) binding. Put plainly: small-molecule binders of XIP peptide, primary screen, biochemical, small-molecule microarray, fluorescence 635/667 nm, 0.1 µg/mL protein (AID 1182). To be noted: fluorescent protein binding, 635 nm, higher = more signal, called active from +8 up or from −8 down.
Another assay concerns XIP peptide (Xip251-270). Kind of assay: small-molecule binders of XIP peptide, primary screen, biochemical, small-molecule microarray, fluorescence 635/667 nm, 0.5 µg/mL protein (AID 1183). The following applies: small-molecule microarray binding, fluorescence 635 nm; higher = more signal.
Assay [12] can be described thus: Plasmodium falciparum growth inhibition, primary screen, strain 3D7, DAPI fluorescence, 100 nL (AID 1184).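 Further: parasites grown inside human red blood cells in medium with human serum.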 The following applies: P. falciparum 3D7 growth, 3 d, higher = more signal.
For assay [13], the target named is Homeobox protein Hox-A13 (Mus musculus) (UniProt Q62424). Put plainly: inhibitors of HoxA13-DNA binding, primary screen, biochemical, fluorescence polarization, labeled oligonucleotide (AID 1185). To be noted: 15 min, higher = more signal, called active from +8 up or from −8 down.
Sequence of Homeobox protein Hox-A13 (Mus musculus) (Q62424 whole entry, looked up): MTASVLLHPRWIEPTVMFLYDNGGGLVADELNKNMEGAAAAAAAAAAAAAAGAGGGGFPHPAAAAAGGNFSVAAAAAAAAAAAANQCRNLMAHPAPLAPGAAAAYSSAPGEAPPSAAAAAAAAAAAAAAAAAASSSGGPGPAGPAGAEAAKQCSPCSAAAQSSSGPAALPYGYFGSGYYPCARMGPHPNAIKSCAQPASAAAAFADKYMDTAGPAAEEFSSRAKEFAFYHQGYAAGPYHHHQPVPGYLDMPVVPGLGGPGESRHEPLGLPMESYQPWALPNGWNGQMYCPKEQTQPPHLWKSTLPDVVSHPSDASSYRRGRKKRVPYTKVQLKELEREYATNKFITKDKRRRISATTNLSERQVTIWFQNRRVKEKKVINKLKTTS
Assay [14] in a line: inhibitors of hydroxyurea-induced Chk1 phosphorylation, primary screen, imaging, HeLa, phospho-Chk1 antibody, percent positive cells (AID 1186). The following applies: hydroxyurea-induced phospho-Chk1 immunofluorescence imaging, higher = more signal.
Assay [15] is described as follows: inhibitors of hydroxyurea-induced Chk1 phosphorylation, primary screen, imaging, HeLa, phospho-Chk1 nuclear intensity (AID 1187). To be noted: hydroxyurea-induced phospho-Chk1 immunofluorescence imaging, higher = more signal.

Molecules are shown by their SMILES. Activity calls are given as the source filed them. Unless noted, how the calls were made is not given here.

Sequence of Dihydroorotate dehydrogenase (quinone), mitochondrial (Plasmodium falciparum (isolate 3D7)) (Q08210 whole entry, looked up): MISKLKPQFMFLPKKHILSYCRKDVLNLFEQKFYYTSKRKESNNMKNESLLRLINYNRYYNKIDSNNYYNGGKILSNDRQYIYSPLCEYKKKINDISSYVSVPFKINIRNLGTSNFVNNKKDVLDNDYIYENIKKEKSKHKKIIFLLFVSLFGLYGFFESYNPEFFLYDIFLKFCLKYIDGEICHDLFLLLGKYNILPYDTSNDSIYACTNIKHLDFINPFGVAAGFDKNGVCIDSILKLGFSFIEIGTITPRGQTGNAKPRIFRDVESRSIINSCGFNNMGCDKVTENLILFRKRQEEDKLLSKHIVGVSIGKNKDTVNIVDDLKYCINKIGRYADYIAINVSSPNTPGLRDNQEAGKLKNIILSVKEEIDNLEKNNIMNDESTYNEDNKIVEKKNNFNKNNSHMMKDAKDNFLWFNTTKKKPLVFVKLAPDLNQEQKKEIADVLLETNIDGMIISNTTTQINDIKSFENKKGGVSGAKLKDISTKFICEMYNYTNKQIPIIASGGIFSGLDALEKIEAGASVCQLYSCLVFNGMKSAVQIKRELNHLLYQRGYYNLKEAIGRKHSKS

With `CC(C)C[C@@H]1NC(=O)[C@H](CC(C)C)NC(=O)[C@@]23C(=O)N[C@@H](Cc4ccccc4)C2[C@H](C)[C@@]2(C)O[C@H]2C3/C=C/CC/C=C/CNC1=O` (some centres undefined), the z-score in assay [1] was -0.0096; in [2], -0.737 (inactive); in [3], 0.229 (inactive); in assay [5], 0.179 (inactive); in assay [6], 0.569 (inactive); in assay [7], 0.794 (inactive). The z-score in [8] was -0.103 (inactive); in [9], 0.0441; in assay [12] it was -1.52; in assay [13], -6.55 (inactive); in assay [14], -0.218 (inactive); in assay [15] it was -0.0919 (inactive). Besides, the composite z-score in assay [4] was -0.744 (inactive); in assay [10], -0.02; in assay [11], -0.404 (inactive); in the assay with XIP peptide (Xip251-270), 0.674.

For the compound `C=C(C(=O)CC[C@H](OC(=O)c1ccccc1-c1ccccc1C(=O)O)c1ccc(CO)o1)C(C)C`, the z-score was -0.256 in assay [1]; 0.656 (inactive) in [2]; 0.192 (inactive) in [3]; 0.98 (inactive) in assay [5]; 1.73 (inactive) in assay [6]; 0.101 (inactive) in assay [7]. The z-score in assay [8] is 0.0357 (inactive); in assay [9] it was 0.951; in assay [12] it was -0.241; in assay [13], -6.22 (inactive); in [14], 0.38 (inactive); in [15] it was 0.239 (inactive). The composite z-score in [4] is -0.976 (inactive); in assay [10] it was -0.153; in assay [11], 0.161 (inactive); in the assay with XIP peptide (Xip251-270), 0.697.

Regarding `COc1cc2c(cc1OC)CN(C(=O)[C@H]1[C@@H]3C(=O)O[C@@H](c4ccccc4)[C@@H](c4ccccc4)N3[C@@H](c3ccc(O)cc3)[C@]13C(=O)Nc1ccc(C#CC4(O)CCCCCC4)cc13)CC2`, the z-score in assay [1] was 0.496; in assay [2], 0.076 (inactive); in assay [3], -0.4 (inactive); in assay [5], 0.89 (inactive); in assay [6] it was 0.087 (inactive); in assay [7] it was -0.463 (inactive). The z-score was -0.794 (inactive) in assay [8]; 1.15 in assay [9]; -1.51 in assay [12]; -1.42 (inactive) in assay [13]; -0.0159 (inactive) in assay [14]; 0.0808 (inactive) in [15]. In addition, the composite z-score in assay [4] is -0.543 (inactive); in [10], 0.364; in assay [11], 3.38 (inactive); with XIP peptide (Xip251-270), 0.838.

Consider `COc1ccc([Si](C)(C)[C@@H]2[C@@H](CC(=O)N(CCO)Cc3ccccc3)O[C@]3(C(=O)N(Cc4cccc(N5CCC5=O)c4)c4ccccc43)[C@H]2C)cc1`, for which the z-score in [1] is -1.51; in assay [2], 0.328 (inactive); in assay [3], -2.9 (inactive); in assay [5], 0.708 (inactive); in [6] it was 1.32 (inactive); in assay [7], 0.882 (inactive). For the same compound, the z-score was -0.0661 (inactive) in assay [8]; -2.08 in [9]; -2.5 in assay [12]; -1.54 (inactive) in assay [13]; -0.0556 (inactive) in assay [14]; -0.0513 (inactive) in assay [15]. For the same compound, the composite z-score in [4] is -0.645 (inactive); in [10] it was 0.154; in assay [11] it was 1.09 (inactive); in the assay with XIP peptide (Xip251-270), 0.756.

For `Cc1ccc(N2C(=O)c3ccccc3[C@@H](C(=O)NCC(F)(F)F)[C@@H]2c2ccc(CO)cc2)nc1`, the z-score is 0.129 in [1]; -0.789 (inactive) in assay [2]; 1.21 (inactive) in assay [3]; 0.429 (inactive) in assay [5]; -0.872 (inactive) in assay [6]; 0.419 (inactive) in [7]. The z-score was 0.127 (inactive) in [8]; 0.607 in assay [9]; -0.0188 in assay [12]; -0.71 (inactive) in [13]; -0.0128 (inactive) in assay [14]; 0.171 (inactive) in assay [15]. In addition, the composite z-score was -0.417 (inactive) in [4], -0.227 in assay [10], -0.118 (inactive) in assay [11] and -0.138 in the assay with XIP peptide (Xip251-270).

Regarding `Cc1ccc([C@@H]2CC=C(C(=O)O)[C@H](c3ccccc3)N2S(=O)(=O)c2ccc(C)cc2)cc1`, the z-score is -1.02 in assay [1]; -2.08 (inactive) in assay [2]; -1.26 (inactive) in assay [3]; -0.405 (inactive) in assay [5]; 0.0193 (inactive) in assay [6]; -1.36 (inactive) in assay [7]. Moreover, the z-score in [8] was -1.3 (inactive); in [9], -1.99; in assay [12], -0.745; in assay [13] it was -7.09 (inactive); in assay [14], -0.489 (inactive); in assay [15], -0.824 (inactive). For the same compound, the composite z-score in [4] was -0.527 (inactive); in [10] it was -0.202; in assay [11], 1.71 (inactive); in the assay with XIP peptide (Xip251-270), 0.909.

As to `NC(=O)NCC#Cc1ccc2c(c1)[C@]1(C(=O)N2)[C@H](c2ccccc2OCCO)N2[C@H](c3ccccc3)[C@H](c3ccccc3)OC(=O)[C@H]2[C@@H]1C(=O)N1CCN(c2ncccn2)CC1`, the z-score was -0.381 in [1]; 0.887 (inactive) in assay [2]; -0.17 (inactive) in assay [3]; 2.31 (inactive) in assay [5]; 2.03 (inactive) in assay [6]; 1.27 (inactive) in assay [7]. The z-score is 0.158 (inactive) in assay [8]; 1.19 in [9]; -2.34 in assay [12]; 0.487 (inactive) in assay [13]; 0.553 (inactive) in [14]; 1.5 (inactive) in assay [15]. Further, the composite z-score was -0.343 (inactive) in assay [4], -0.178 in [10], 0.233 (inactive) in assay [11] and 0.763 in the assay with XIP peptide (Xip251-270).

Consider `COC(=O)Cn1c(C(=O)N2CCCC2)cc2c1C[C@H]1CN(C(=O)c3ccccc3)[C@@](Cc3ccc(OC)cc3)(C(=O)OC)[C@@H]21`, for which the z-score in [1] is 0.101; in [2] it was 1.5 (inactive); in assay [3] it was -2.14 (inactive); in [5], 0.259 (inactive); in assay [6] it was 0.569 (inactive); in [7], -0.506 (inactive). Moreover, the z-score in assay [8] is -0.031 (inactive); in assay [9], -2.1; in assay [12], -1.48; in assay [13] it was -3.21 (inactive); in assay [14] it was 0.847 (inactive); in assay [15], 0.487 (inactive). The composite z-score is -0.632 (inactive) in assay [4], 0.311 in assay [10], 0.516 (inactive) in assay [11] and 0.518 with XIP peptide (Xip251-270).

For `C=C(C)[C@@H]1CC=C(C(O)C2C=CC3C(=O)NC(=O)C3N2Nc2ccccn2)CC1` (some centres undefined), the z-score is -1.3 in assay [1]; -0.252 (inactive) in [2]; -1.48 (inactive) in assay [3]; 1.99 (inactive) in assay [5]; -0.0819 (inactive) in [6]; -0.575 (inactive) in assay [7]. Moreover, the z-score is -0.339 (inactive) in assay [8]; -2.2 in [9]; 0.982 in assay [12]; -3.65 (inactive) in assay [13]; 0.129 (inactive) in assay [14]; -0.126 (inactive) in assay [15]. In addition, the composite z-score was 0.291 (inactive) in assay [4], 0.287 in assay [10], 0.745 (inactive) in assay [11] and 0.718 with XIP peptide (Xip251-270).

For the origin of these results see PubChem BioAssay.
